Experimental data as given in PubChem BioAssay AID1259422 (The Scripps Research Institute Molecular Screening Center, 2018).
Among all 640,000 compounds or so, about 9,300 (1.5%) were called active. Rule as the data show it: active = inhibition above about 32%; inactive = the rest. What follows is part of a selection rich in actives, with near analogues and random picks from the rest.

Assay: TEAD-YAP interaction inhibition, primary screen, TEAD-YAP interaction inhibitor project, luminescence, HEK-TIYL cells (AID 1259422);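 also: 0% = median of test compound wells and 100% = reference inhibitor wells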
Conditions: TEAD-Gal4/YAP UAS-luciferase luminescence, at 9.12 µM, hits give high values

Row | Compound | inhibition
1 | Cc1cccc(C(=O)Nc2ncc3c(n2)CC(C)(C)CC3=O)c1 | -0.47% (inactive)
2 | COc1ccc(CCNc2nc(SCC#N)nc3ccccc23)cc1OC | -11.4% (inactive)
3 | O=C(O)C1CCCCC1C(=O)N1CCN(c2nc(-c3ccccc3Cl)c3cc(Br)ccc3n2)CC1 (stereo not given) | -2.46% (inactive)
4 | O=C(NCCc1ccccc1)c1ccc(OC2CCN(C(=O)C3CCCO3)CC2)cc1 (stereo not given) | 40.4% (active)
5 | Cc1cc(C)cc(NC(=O)CCCn2c(=S)[nH]c3ccccc3c2=O)c1 | 34.5% (active)
6 | Cc1ccc2oc(C(=O)Nc3ccccc3F)cc(=O)c2c1 | 4.72% (inactive)
7 | COc1ccccc1C1C2=C(COC2=O)Nc2cc3c(cc21)OCO3 (stereo not given) | 54% (active)
8 | COC(=O)c1ccc(/C=C2/SC(N)=NC2=O)cc1 | 16% (inactive)
9 | COc1cc(C(=O)Oc2ccccc2Cl)cc(OC)c1OC | 0.19% (inactive)
10 | CCN(CC)C(=O)c1cc(-c2ccc(O)cc2)on1 | -1.47% (inactive)
11 | COCCC(=O)NC(C)c1nnc2n1CCN(Cc1ccc(C)cc1)CC2 (stereo not given) | 10.5% (inactive)
12 | NS(=O)(=O)c1ccc(C(=O)OCc2cccc(Cl)c2Cl)cc1 | 8.02% (inactive)
13 | CCOc1ccccc1OCC(=O)Nc1ccc(C(=O)O)cc1 | 4.66% (inactive)
14 | Cc1ccc(N(CC(=O)O)C2SC(=O)N(c3ccccc3)C2=O)cc1 (stereo not given) | -28.6% (inactive)
15 | Oc1ccc(Cl)cc1C1=Nc2ccccc2N=C(c2cccc(F)c2)C1 | -24.4% (inactive)
16 | CCc1nc(SCC(N)=O)c2c3c(sc2n1)CCCC3 | -22.7% (inactive)
17 | Cc1cccc(Cc2nnc(CCC(=O)N3CCN(C)C[C@@H]3c3ccccc3)o2)c1 | -0.78% (inactive)
18 | CN(c1ccc(C(=O)Nc2cc(F)cc(F)c2)cc1[N+](=O)[O-])C1CCCCC1 | -5.53% (inactive)
19 | CCC/C=N/NC(=O)c1ccc(C)cc1C | -15.2% (inactive)
20 | COc1ccc(CC2(CCC(=O)NCc3nc(C)cs3)CCC(=O)N2)c2ccccc12 (stereo not given) | -13.4% (inactive)
21 | Cc1occc1C(=O)Nc1cccc(O)c1 | 37.5% (active)
22 | O=C(c1ccco1)N1CCN(c2nccn3c(-c4cccc(O)c4)cnc23)CC1 | -3.76% (inactive)
23 | Cc1cc2c(cc1C)NC(CC(=O)Nc1cccc([N+](=O)[O-])c1)C(=O)N2 (stereo not given) | -4.87% (inactive)
24 | Nc1c(C(=O)Nc2cccc(C(=O)O)c2)sc2nc3c(cc12)CCCCC3 | -17.2% (inactive)

Row | Compound | inhibition
25 | COc1ccc(CNC(=O)c2ccccc2N(Cc2ccccc2)S(=O)(=O)c2ccc(C)cc2)cc1 | 1.46% (inactive)
26 | CC(C)C(=O)NCC1CCC2(CCN(Cc3nc(-c4ccccc4)cs3)CC2)O1 (stereo not given) | 96.7% (active)
27 | Cc1ccc2nc(NCc3ccccc3)nc(-c3ccccc3)c2c1 | -0.32% (inactive)
28 | c1cncc(Nc2nccc(Nc3ccc(N4CCOCC4)cc3)n2)c1 | 2.14% (inactive)
29 | COc1ccccc1N1CCN(C(=O)CSc2nc3ccccc3c(=O)n2Cc2cccs2)CC1 | -7.66% (inactive)
30 | CC(C#N)OC(=O)c1ccc(N2CC(O)=C(c3nc4ccccc4s3)C2=N)cc1 (stereo not given) | 5.73% (inactive)
31 | COc1ccc(-c2nc(N)c3[nH]cnc3n2)cc1 | -34% (inactive)
32 | Cc1ccc(NC(=O)CCn2cccc2)c(C)c1 | -10.1% (inactive)
33 | COc1ccc(NC(=O)C(C)Oc2cc(C)cc(C)c2)cc1 (stereo not given) | 15.9% (inactive)
34 | CC[N+]1=C(C)C(C)(C)c2cc(-c3ccccc3)ccc21 | 25.8% (inactive)
35 | c1ccc(Cc2nn3c(Cn4cnc5ccccc54)nnc3s2)cc1 | 6.31% (inactive)
36 | CCOc1cccc(/C=N/NC(=O)c2ccc(C)nc2)c1O | 18.1% (inactive)
37 | Nc1nc(N)c2ncn(C3OC(CO)C(O)C3O)c2n1 (stereo not given) | -3.32% (inactive)
38 | N#CCCNc1ncc(-c2ccc(Cl)cc2)cn1 | -8.87% (inactive)
39 | CCCNC1=C(c2ccc(OC)cc2)C(=O)c2ccccc21 | -14.6% (inactive)
40 | CC(=O)N1CCc2cc(S(=O)(=O)NC3CCCCC3)ccc21 | 10.8% (inactive)
41 | O=c1c(/C=N/Nc2ccc(C(F)(F)F)cn2)c(Cl)nc2ccccn12 | 52.1% (active)
42 | O=C(Nc1ccc(Cl)c(C(=O)O)c1)c1ncn[nH]1 | 1.11% (inactive)
43 | Cc1[nH]c2ccccc2c1/C=N/NC(=O)/C(=C/c1ccccc1O)NC(=O)c1ccccc1 | 83% (active)
44 | Cc1cccc(Cc2cnc(NC(=O)COc3cccc(C)c3)s2)c1 | 5.87% (inactive)
45 | COc1ccccc1N1CCN(C(=O)c2ccc(Cl)c([N+](=O)[O-])c2)CC1 | 49% (active)
46 | Cn1nccc1Nc1cc(Nc2ccc(N3CCOCC3)cc2)ncn1 | 2.78% (inactive)
47 | CCCn1c(SCC(=O)Nc2nc(C)cs2)nnc1-c1ccccn1 | 12.5% (inactive)
48 | Cc1cc(C)nc(N2CCN(S(=O)(=O)c3ccc(C)c(Cl)c3)CC2)n1 | 1.94% (inactive)

Row | Compound | inhibition
49 | CCNc1nc(Nc2cc(OC)c(OC)c(OC)c2)c2ncn(-c3ccsc3)c2n1 | 48.6% (active)
50 | COc1ccc(-c2cn3ccc(C)cc3n2)cc1F | 78.7% (active)
51 | Cc1cccc(C(=O)Nc2sc3c(c2C(=O)Nc2ccccn2)CCCC3)c1 | -4.61% (inactive)
52 | CC(C)(C)C(=O)Nc1ccc(-c2csc(N)n2)cc1 | -22.9% (inactive)
53 | O=S(=O)(O)CCC[n+]1ccc(/C=C/c2c[nH]c3ccccc23)cc1 | 3.32% (inactive)
54 | O=[N+]([O-])C1CS(=O)(=O)C=C1N(Cc1ccccc1)c1ccccc1 (stereo not given) | 39.5% (active)
55 | Cc1nc2c(c(=O)[nH]1)CN(Cc1cccn1C)CC2 | -16.9% (inactive)
56 | CCN(CC)C(=O)C1CCCN(c2nc(NCCN(C(C)C)C(C)C)c3ncn(-c4ccsc4)c3n2)C1 (stereo not given) | 36.7% (active)
57 | Cn1c(=O)n(Cc2ccc(F)cc2)c(=O)c2c1nc1oc(C(C)(C)C)cn12 | -6.69% (inactive)
58 | CC(C)(O)C#CC(O)c1cccc([N+](=O)[O-])c1 (stereo not given) | -0.86% (inactive)
59 | CCN(CC)C(=O)CSc1nc2c(C)c(C)ccc2cc1C#N | 8.08% (inactive)
60 | Cc1nn2c(NCc3ccncc3)c3c(nc2c1-c1ccccc1)CCC3 | -22.7% (inactive)
61 | Cc1ccc(S(=O)(=O)CCc2nnc(NC(=O)c3ccc([N+](=O)[O-])cc3)s2)cc1 | -5.17% (inactive)
62 | N#CCOc1ccc2c(=O)c(Oc3ccc4ccccc4c3)coc2c1 | 5.86% (inactive)
63 | CCN(CC)C1CCN(C(=O)c2cc(COc3ccc4ncccc4c3)on2)C1 (stereo not given) | 14.7% (inactive)
64 | C=CCOC(=O)c1sc(N2C(=O)C(=O)/C(=C(/O)c3ccccc3)C2c2ccc(C)cc2)nc1C (stereo not given) | 7.19% (inactive)
65 | CC(=O)Nc1ccc2nc(SCC(=O)Nc3ccccc3F)sc2c1 | -58.7% (inactive)
66 | CCN(CC)C(=O)C1CCCN(c2cc(NCc3ccccc3)ncn2)C1 (stereo not given) | -14.4% (inactive)
67 | COc1ccc(C)cc1S(=O)(=O)N1CCN(c2cc(-n3ccnc3C)ncn2)CC1 | 41.4% (active)
68 | COc1ccc(-c2c(C)nn3c(NCCO)c4c(nc23)CCCC4)cc1 | 0.55% (inactive)
69 | O=C(NNc1ncc([N+](=O)[O-])cc1[N+](=O)[O-])c1ccncc1 | 6.87% (inactive)
70 | CC(=O)NC1=NN(C(C)=O)C(C)(c2ccc(Cl)s2)S1 (stereo not given) | 63.5% (active)
71 | COc1cc(C2C(C(=O)OC3CCCCC3)=C(C)NC3=C2C(=O)CC(c2ccccc2)C3)cc(Cl)c1O (stereo not given) | -1.53% (inactive)
72 | O=C(/C=C/c1ccc(F)cc1)NCCCCNC(=O)/C=C/c1ccc(F)cc1 | -6.73% (inactive)

Row | Compound | inhibition
73 | Cc1ccc(C(=O)N/N=C\c2ccc(-c3cccc(C(=O)O)c3)o2)cn1 | -9% (inactive)
74 | S=c1[nH]c(-c2ccc(Cl)cc2)cn1-c1cccc(Cl)c1 | -6.64% (inactive)
75 | COc1cccc2cc(-c3nc(-c4ccc(C)cc4C)cs3)c(=O)oc12 | 1.78% (inactive)
76 | O=C(O)CCCCCN1C(=O)/C(=C\c2cccs2)SC1=S | 28.4% (inactive)
77 | CCCn1c(=O)[nH]c2c(C(N)=O)nc(-c3cn(C)nc3C)nc21 | -23% (inactive)
78 | O=C(N/N=C/c1ccc(Cl)cc1)c1ccccc1F | -4.81% (inactive)
79 | COc1ccc(-c2nc(Nc3cc(Oc4ccccc4)cc([N+](=O)[O-])c3)c3ccccc3n2)cc1OC | -13.1% (inactive)
80 | CCOc1ccc(-c2c(C#N)c(N)nc(OC)c2C#N)cc1 | -17.1% (inactive)
81 | Oc1ccc2ccccc2c1/C=N/Nc1nccnc1Cl | -25.8% (inactive)
82 | Cc1ccc(C(=O)COC(=O)c2ccc(-n3cnnn3)cc2)cc1 | 11.7% (inactive)
83 | O=C(NCCc1ccc(O)cc1)c1csc(Nc2ccc3ncccc3c2)n1 | -1.97% (inactive)
84 | CCCNc1ccc2ncc(-c3cccc(OC)c3)n2n1 | 59.2% (active)
85 | Nc1c(C(=O)NCc2ccccc2)nnn1Cc1cccc(Cl)c1 | 37% (active)
86 | COc1ccc2nc(N3CCC(NCc4cccc(F)c4F)CC3)nc(C)c2c1 | 5.35% (inactive)
87 | COC(=O)c1cc(C(=O)N2CC(C)CC(C)C2)cc([N+](=O)[O-])c1 (stereo not given) | 1.59% (inactive)
88 | NC(=O)C(=O)N/N=C/c1cn(-c2ccccc2)nc1-c1cccs1 | -10.6% (inactive)
89 | c1ccc(Cn2cc(-c3cnn4c(NCCc5cccnc5)ccnc34)cn2)cc1 | -23.6% (inactive)
90 | OCc1cccc(-c2cnn3c(NCc4cccs4)ccnc23)c1 | 102% (active)
91 | COc1c(C)cccc1C1=N/C(=C\c2cccc([N+](=O)[O-])c2)C(=O)O1 | 9.8% (inactive)
92 | Cn1cc(S(=O)(=O)N2CCCC2)cc1C(=O)N1CCC(Cc2ccccc2)CC1 | -7.23% (inactive)
93 | CC(=O)C1=C(O)C(=O)N(c2ccc(C(=O)O)c(O)c2)C1c1ccccc1 (stereo not given) | 1.91% (inactive)
94 | Cc1nc(NC(=O)c2ccc3c(c2)CCCC3)sc1C | 53.4% (active)
95 | CCOC(=O)c1c(-c2cccc3ccccc23)csc1NC(=O)/C=C/C(=O)O | 33.5% (active)
